A selection: hits, their analogues and other compounds. The true share with any hit is near 5.1%.
NPSR antag: blocks cAMP signaling of the human neuropeptide S receptor; AID 1461; CHO-NPSR cells, cAMP TR-FRET, antagonist mode; Potency, µM (series often up to 38.3 µM), for the others: at the highest dose activity change, negative = inhibition, most hits filed as inhibitors; 1% of 220,000 active; further: potency means the concentration at half of the fitted maximal effect; nearly all actives have a fitted effect of over 50% in size
Target sequence (Q6W5P4 whole entry, looked up): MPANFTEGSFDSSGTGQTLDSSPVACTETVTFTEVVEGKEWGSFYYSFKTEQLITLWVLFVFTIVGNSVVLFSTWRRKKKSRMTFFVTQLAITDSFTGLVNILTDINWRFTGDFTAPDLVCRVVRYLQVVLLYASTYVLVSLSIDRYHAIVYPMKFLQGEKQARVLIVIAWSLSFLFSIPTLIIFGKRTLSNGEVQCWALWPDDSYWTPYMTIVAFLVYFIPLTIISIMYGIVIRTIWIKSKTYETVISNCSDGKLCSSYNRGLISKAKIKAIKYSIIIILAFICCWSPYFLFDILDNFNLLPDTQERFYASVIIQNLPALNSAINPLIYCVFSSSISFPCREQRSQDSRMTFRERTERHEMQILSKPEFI
Tau fluor counter: counter-screen for tau fibril formation inhibitors; tau K18 P301L Alexa594 fluorescence, heparin fibrillization; Potency, µM (titrated, usually from 57.7 µM), without a hit: at the highest dose activity change, negative = decrease; 0.93% of 280,000 active; further: potency means the concentration at half of the fitted maximal effect; nearly all actives have a fitted effect of over 55% in size
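Human K18 P301L tau (15 uM unlabeled plus 0.24 uM Alexa 594-labeled, final) in 100 mM sodium acetate pH 7 was mixed with compound and 20 uM heparin and incubated 6 hr at 37 C.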
Tau fibril ThT: tau fibrillization inhibition (ThT binding); P10636; recombinant tau K18 P301L (four-repeat tau fragment), heparin-induced fibrillization, ThT fluorescence; Potency, µM (doses to about 57.4 µM), for inactives: at the top dose activity, negative = inhibition, hits mostly inhibitors; 2.1% of 270,000 active; AID 1460; further: potency means the concentration at half of the fitted maximal effect; nearly all actives have a fitted effect of over 55% in size
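Aggregation was driven by heparin (20 uM final) acting on recombinant tau […] bearing P301L in 100 mM sodium acetate pH 7; fibrils were detected with Thioflavin T.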
KDM4E inh: inhibitors of human JMJD2E histone demethylase; Potency, µM (top dose mostly 57.1 µM), for the others: at the top dose activity change, negative = inhibition, actives largely listed as inhibitors; 1.6% of 230,000 active; JMJD2E catalytic domain, FDH-coupled NADH fluorescence (FDH is formaldehyde dehydrogenase); B2RXH2; active means well fitted inhibition curve with a large enough effect, not every such curve was filed as active; inconclusive means small, poorly fitted or top-dose-only effect, or another doubt; inactive means no such curve, though single readings can be large or run the other way;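 further: potency means the concentration at half of the fitted maximal effect; 0% = wells with enzyme and -100% = buffer wells without enzyme; nearly all actives have a fitted effect of over 50% in size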
Target sequence (B2RXH2 1-337 limits assumed): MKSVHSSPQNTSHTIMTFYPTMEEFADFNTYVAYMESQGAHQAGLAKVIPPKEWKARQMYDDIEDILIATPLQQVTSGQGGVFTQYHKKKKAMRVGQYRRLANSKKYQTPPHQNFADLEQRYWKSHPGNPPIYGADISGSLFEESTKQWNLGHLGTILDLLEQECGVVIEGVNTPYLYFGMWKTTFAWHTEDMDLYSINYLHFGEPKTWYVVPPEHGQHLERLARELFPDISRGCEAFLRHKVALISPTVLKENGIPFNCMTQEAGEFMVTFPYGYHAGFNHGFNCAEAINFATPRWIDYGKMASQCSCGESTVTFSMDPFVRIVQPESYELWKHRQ
PNC assembly inh: perinucleolar compartment assembly inhibition | PC3M PTB-GFP, PNC prevalence imaging, 16 h; hits give low values | activity change (PNC), negative = inhibition, % at 10 µM | 3.1% of 140,000 active;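 active means readout at or below -70, meaning at least 70% loss of cells showing the perinucleolar compartment, a nuclear body marking cancer cells; inconclusive means readout between -30 and a set limit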;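 further: plate controls were DMSO wells for no effect and camptothecin positive control wells for full effect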
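PC3M cells stably expressing PTB-GFP, 750–1000 cells/well, treated 16 h at 37 °C with compound (23 nl of library stock), in duplicate. After paraformaldehyde fixation and Hoechst stain, imaged at 20x; PNC prevalence scored by image analysis.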
Tau fibril FP: blocks human tau fibril formation measured by polarization | P10636 | K18 P301L tau heparin fibrillization, Alexa594 FP, 6 h | Potency, µM (titrated, usually from 57.7 µM), without a hit: at the highest dose activity, negative = inhibition, most hits filed as inhibitors | 0.39% of 280,000 active; further: potency means the concentration at half of the fitted maximal effect; nearly all actives have a fitted effect of over 55% in size
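Read-out: fluorescence polarization of Alexa 594-labeled tau (0.24 uM), 555 nm excitation, 632 nm emission. Mixtures held 15 uM unlabeled K18 P301L, compound and 20 uM heparin, pH 7 acetate buffer, incubated 6 hr at 37 C.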
* hit, by the source's call; [ ] = dose if it differs, or a comment. Unless noted, the call rests on the fitted dose curve; in most records, active means well fitted curve in the direction sought with a large enough effect; inconclusive means small, poorly fitted or top-dose-only effect, or another doubt; inactive means no such curve, though single readings can be large; an effect the other way counts as inactive or inconclusive. Unless noted, on the % scale 0 is the no-effect control and ±100 the full control effect.

O=C(CSc1nnc(-c2cccs2)o1)Oc1ccc(Cl)cc1 was read as Tau fluor counter 1%, Tau fibril ThT -10% and Tau fibril FP -3%.
For Cc1ccc(/C=C2\Oc3c(ccc(O)c3CN3CCN(CCO)CC3)C2=O)cc1 the results were NPSR antag 10µM*, Tau fluor counter -12%, Tau fibril ThT inconclusive, KDM4E inh inconclusive and Tau fibril FP 1%.
C#CCOc1c(Br)cc(C2C(C(=O)OC)=C(C)NC3=C2C(=O)c2ccccc23)cc1OCC (stereo not given) was read as Tau fluor counter 3.5µM*[quencher], Tau fibril ThT 6.3µM* and Tau fibril FP inconclusive.
Screening O=C1OC(c2cccs2)=N/C1=C\c1ccc(-c2cccc(Cl)c2)o1 returned NPSR antag inconclusive, Tau fluor counter -3%, Tau fibril ThT inconclusive, KDM4E inh 4%, PNC assembly inh -2 and Tau fibril FP 11%.
`O=C(CCN1C(=O)/C(=C/C=C/c2ccccc2)SC1=S)Nc1nc2ccccc2s1` gave NPSR antag -15%, Tau fluor counter -22%, Tau fibril ThT 3.5µM*, KDM4E inh 16%, PNC assembly inh 65 and Tau fibril FP 5%.
For Cc1cccc(C(=O)Nc2ccc(OCc3cc(=O)n4ccc(C)cc4n3)cc2)c1 the results were Tau fluor counter -6%, Tau fibril ThT inconclusive and Tau fibril FP -8%.
For CCC(=O)N1CCc2cc(Br)cc(S(=O)(=O)CCC(=O)NCc3ccco3)c21 the results were NPSR antag 7%, Tau fluor counter 0%, Tau fibril ThT 0%, KDM4E inh 2%, PNC assembly inh -119* and Tau fibril FP 0%.
COc1ccc(-n2cc(-c3ccccc3)[n+]3c2CCCCC3)cc1 was read as NPSR antag 11%, Tau fluor counter 4%, Tau fibril ThT 1%, KDM4E inh 1% and Tau fibril FP 3%.
For Cc1ccc2ccc(C(Nc3ccccn3)c3ccccc3)c(O)c2n1 (stereo not given) the results were NPSR antag -19%[46.1 µM], Tau fluor counter -19%, Tau fibril ThT inconclusive, KDM4E inh inconclusive, PNC assembly inh -82* and Tau fibril FP 6%.
Screening Cc1ccc(N2C(=O)CS/C2=C(\C(Cl)=C(Cl)Cl)[N+](=O)[O-])cc1 returned NPSR antag -27%[46.1 µM], Tau fluor counter inconclusive, Tau fibril ThT 25µM*, KDM4E inh 1%, PNC assembly inh 18 and Tau fibril FP inconclusive.
For Cn1c(Oc2ccc(F)cc2)nc2c1c(=O)n(Cc1ccccc1Cl)c(=O)n2C the results were Tau fluor counter -24%, Tau fibril ThT -11% and Tau fibril FP -5%.
`Cc1ccc(S(=O)(=O)N2CCCN(S(=O)(=O)c3ccc4ccccc4c3)CC2)cc1` gave NPSR antag -3%[46.1 µM], Tau fluor counter -24%, Tau fibril ThT -4%, KDM4E inh -5%, PNC assembly inh -100* and Tau fibril FP -12%.
For O=C1NC(=Nc2ccc3ccccc3c2)S/C1=C/c1ccco1 the results were NPSR antag -20%, Tau fluor counter inconclusive, Tau fibril ThT 14µM*, KDM4E inh -2% and Tau fibril FP inconclusive.
`O=C(CC(=O)NC1CCCCC1)N/N=C/c1cccc2ccccc12` gave NPSR antag 0%[46.1 µM], Tau fluor counter -10%, Tau fibril ThT -10%, KDM4E inh inconclusive, PNC assembly inh -86* and Tau fibril FP -8%.
For Cc1cc(-c2nn(-c3ccccc3)cc2/C=C2\SC(N)=NC2=O)ccc1OC(C)C the results were NPSR antag -29%[46.1 µM], Tau fluor counter inconclusive, Tau fibril ThT -1%, KDM4E inh 1%, PNC assembly inh -14 and Tau fibril FP 3.2µM*.
For Cc1ccc(Cn2cc(CCC(=O)NC3CCC(C)CC3)c3ccccc32)cc1 (stereo not given) the results were Tau fluor counter -6%, Tau fibril ThT -2% and Tau fibril FP 3%.
For CC(NC(=O)CSc1nnc(-c2cc3cc(Cl)ccc3o2)n1C)c1ccccc1 (stereo not given) the results were NPSR antag -14%, Tau fluor counter 2%, Tau fibril ThT -2%, KDM4E inh 4%, PNC assembly inh -119* and Tau fibril FP -5%.
Screening CCc1ccccc1NC(=O)CSc1nc2c(oc3ccccc32)c(=O)n1-c1ccccc1F returned Tau fluor counter -20%, Tau fibril ThT -7% and Tau fibril FP inconclusive.
For O=C(CCC(=O)N1CCSc2ccccc21)NCc1ccccc1Cl the results were Tau fluor counter -22%, Tau fibril ThT -8% and Tau fibril FP -3%.
For COc1ccc(-c2nnn(CC(=O)NCc3ccccc3)n2)cc1OC the results were NPSR antag 5%, Tau fluor counter -5%, Tau fibril ThT -2%, KDM4E inh -16%, PNC assembly inh -119* and Tau fibril FP -3%.
COc1cccc(-c2noc(COc3cccc(C)c3C)n2)c1 was read as Tau fluor counter -15%, Tau fibril ThT -11% and Tau fibril FP -11%.
For CCCS(=O)(=O)c1c(S(=O)(=O)CCC)c2c3ccccc3ccn2c1C(=O)OC the results were NPSR antag -19%[46.1 µM], Tau fluor counter -22%, Tau fibril ThT 2%, KDM4E inh inconclusive, PNC assembly inh -105* and Tau fibril FP inconclusive.
COc1cc(Cl)c(C)cc1NC(=O)c1nn(-c2ccc(C)cc2)c(=O)n(C)c1=O was read as Tau fluor counter -1%, Tau fibril ThT -4% and Tau fibril FP -6%.
`Cc1cc(C)nc(N/N=C/c2c[nH]c3ccccc23)n1` gave NPSR antag -13%, Tau fluor counter -15%, Tau fibril ThT inconclusive, KDM4E inh 5% and Tau fibril FP 17%.
Screening S=c1nc[nH]c2nc[nH]c12 returned Tau fluor counter -8%, Tau fibril ThT -5%, KDM4E inh 20µM* and Tau fibril FP -2%.
Screening O=C(CSc1oc(-c2ccco2)nc1S(=O)(=O)c1ccc(F)cc1)NCC1CCCO1 (stereo not given) returned NPSR antag -16%, Tau fluor counter 1%, Tau fibril ThT 8%, KDM4E inh 8%, PNC assembly inh -119* and Tau fibril FP -4%.
CN(C(=O)CSc1nc2ccc(NC(=O)c3ccco3)cc2s1)c1ccccc1 was read as Tau fluor counter inconclusive, Tau fibril ThT 7% and Tau fibril FP inconclusive.
`O=C(CCn1c(=O)c2cccn2c2cccnc21)Nc1ccccc1Br` gave Tau fluor counter 4%, Tau fibril ThT 1% and Tau fibril FP -4%.
Screening COc1cccc(/C=N/NC(=S)NC2CC3CC2C2C=CCC32)c1O (stereo not given) returned NPSR antag 1%, Tau fluor counter 0%, Tau fibril ThT -4%, KDM4E inh -6% and Tau fibril FP 9%.

Screens as filed in PubChem BioAssay.
